Only some compounds are listed: those with a hit (about 18% of all), similar ones and a draw of the others.
DT40 TDP1 no CPT: qHTS for Inhibitors of human tyrosyl-DNA phosphodiesterase 1 (TDP1): qHTS in cells in absence of CPT; DT40 Tdp1-/- hTDP1 cells, no CPT, ATP luminescence, 48 h; Potency, µM (top dose mostly 46.2 µM), for inactives: at the top dose activity change, negative = growth inhibition, hits mostly inhibitors; 15% of 420,000 active; further: potency means the concentration at half of the fitted maximal effect; on the % scale 0 is the no-effect control and ±100 the full control effect; nearly all actives have a fitted effect of over 55% in size
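Luminescent ATP content (CellTiter-Glo) served as the growth readout. Knockout chicken DT40 cells expressing human TDP1 were exposed to compounds without camptothecin for a minimum 48 hr at 37 °C.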
TDP1 cell CPT: DT40-hTDP1 cell growth loss with CPT | chicken DT40 Tdp1-/-;hTDP1 cells + 20 nM CPT, ATP luminescence, 48 h | Potency, µM (doses to about 46.2 µM), for inactives: at the top dose activity change, negative = growth inhibition, most hits filed as inhibitors | 12% of 420,000 active; further: potency means the concentration at half of the fitted maximal effect; on the % scale 0 is the no-effect control and ±100 the full control effect; nearly all actives have a fitted effect of over 55% in size
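Chicken DT40 Tdp1-/- cells stably complemented with human TDP1 were seeded at 400 cells/well in medium containing 20 nM camptothecin, exposed to pin-transferred compounds, and grown at 37 °C for at least 48 hr. Viability was read as ATP luminescence.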
IL-1B inflam inh: inhibitors of inflammasome signaling (IL-1 beta secretion) | THP-1 LPS/ATP IL-1B secretion, AlphaLISA, 16 h; active compounds read low | activity change, % at 57.5 µM | 4.7% of 360,000 active | AID 743279; in the data active means activity change below about -50%; inconclusive means mostly about -30% to -49%; further: on the % scale 0 is the no-effect control and ±100 the full control effect
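THP-1 cells pretreated 1 hr with compounds (up to 57.5 uM final), then stimulated with LPS (250 ng/mL final) plus ATP (1.25 mM final); secreted IL-1B measured by AlphaLISA after 16 hr, decreased signal indicating inhibition.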
HepG2 tox: HepG2 cytotoxicity, counter-screen for TGF-b inhibitors; AID 588856; HepG2 CAGA-GFP viability, ATP luminescence, 18 h; 0.76% of 410,000 active; Potency, µM (titrated, usually from 46.1 µM), for inactives: at the highest dose activity change, negative = cytotoxicity, most hits filed as cytotoxic; further: potency means the concentration at half of the fitted maximal effect
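HepG2 CAGA-GFP cells (1000/well, DMEM with 1% FBS) received compound, then TGF-beta at 500 pg/mL final, and were incubated 18 hours at 37 degrees C. Viability was read by CellTiter-Glo luminescence. Media-only wells were set as complete cell-killing and DMSO as no toxicity.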
TDP1 inh: blocks human tyrosyl-DNA phosphodiesterase 1 | Q9NUW8 | AID 485290 | recombinant TDP1, AlphaScreen DNA substrate cleavage | 0.28% of 350,000 active | Potency, µM (series often up to 130 µM), for inactives: top-dose activity change, negative = inhibition, hits mostly inhibitors; further: potency means the concentration at half of the fitted maximal effect; on the % scale 0 is the no-effect control and ±100 the full control effect; nearly all actives have a fitted effect of over 40% in size
Target sequence (Q9NUW8 whole entry, looked up): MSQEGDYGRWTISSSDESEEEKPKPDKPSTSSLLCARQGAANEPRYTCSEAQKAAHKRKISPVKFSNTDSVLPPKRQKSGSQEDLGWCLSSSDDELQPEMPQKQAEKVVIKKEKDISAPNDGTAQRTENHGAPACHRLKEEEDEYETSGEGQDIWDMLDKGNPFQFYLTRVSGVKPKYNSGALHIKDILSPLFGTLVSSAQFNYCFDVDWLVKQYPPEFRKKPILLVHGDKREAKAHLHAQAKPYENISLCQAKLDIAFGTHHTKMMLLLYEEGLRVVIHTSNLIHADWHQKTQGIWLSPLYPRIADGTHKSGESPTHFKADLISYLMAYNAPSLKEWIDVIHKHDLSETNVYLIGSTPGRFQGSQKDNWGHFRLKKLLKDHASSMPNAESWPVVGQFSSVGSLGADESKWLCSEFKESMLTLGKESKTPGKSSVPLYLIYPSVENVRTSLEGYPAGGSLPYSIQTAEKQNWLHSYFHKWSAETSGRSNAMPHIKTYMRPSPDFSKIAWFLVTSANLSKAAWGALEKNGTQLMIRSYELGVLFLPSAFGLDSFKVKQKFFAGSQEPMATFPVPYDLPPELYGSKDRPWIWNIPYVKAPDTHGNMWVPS
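Tdp1 1 nM final; 15 min RT w/ cpd; substrate 15 nM, 5 min; beads 10 ug/ml, 10 min; AlphaScreen read. Neg ctrl: no enzyme.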
TGFb SMAD3 inh: blocks TGF-b signaling; HepG2 CAGA-GFP TGF-b/SMAD3 reporter, GFP fluorescence, 18 h; TGF-beta stimulated, 500 pg/mL final; Potency, µM (highest dose often 46.1 µM), without a hit: at the highest dose activity, negative = inhibition, usual class: inhibitors; 1.2% of 410,000 active; further: potency means the concentration at half of the fitted maximal effect; on the % scale 0 is the no-effect control and ±100 the full control effect; nearly all actives have a fitted effect of over 65% in size
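First, reporter cells (HEPG2 CAGA-GFP) rested 2 h at 37 degrees C. Next, compounds were pinned in and TGF-beta added to 500 pg/mL final. After 18 h, GFP was imaged per cell and summed per well.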
* = called active by the depositor; ? = inconclusive; . = no result given; [ ] = remark or other dose. Unless noted, the call rests on the fitted dose curve; in most records, active means well fitted curve in the direction sought with a large enough effect; inconclusive means small, poorly fitted or top-dose-only effect, or another doubt; inactive means no such curve, though single readings can be large; an effect the other way counts as inactive or inconclusive.

SMILES	DT40 TDP1 no CPT	TDP1 cell CPT	IL-1B inflam inh	HepG2 tox	TDP1 inh	TGFb SMAD3 inh
CC1=C(C(=O)Nc2ccc(CC(=O)NCc3ccc(OC(C)C)cc3)cc2)SCCO1	0.18µM*	0.16µM*	62	-8%	.	?
CCOc1ccc(C(=O)/C=C/c2cc(OC)c(OC)c(OC)c2)cc1	8.2µM*	10µM*	-94*	8%	7%	?
O=C1C(Cc2ccccc2)Nc2ncnc(N3CCN(c4ccccc4)CC3)c2N1Cc1ccc(Br)cc1 (stereo unspecified)	?	?	?	-2%	3%	?
CCn1c(SCc2cccnc2)nnc1-c1c[nH]c2ccccc12	?	15µM*	20	-32%	0%	0%
O=C(c1ccccc1F)N1CCN(c2ccccc2F)CC1	-28%	-12%	-13	-32%	-2%	17%
CCOc1ccc(S(=O)(=O)NCc2ccccn2)cc1NC(=O)c1ccccc1	1.3µM*	1.3µM*	46	6%	0%	5%
CC(=O)Nc1ccc(S(=O)(=O)NCCCc2ccccc2)cc1	?	?	-12	7%	.	-18%
CN1CCN(c2ccc(C(CC(N)=O)NC(=O)c3ccccc3)cc2[N+](=O)[O-])CC1 (stereo unspecified)	-22%	4%	15	1%	.	17%
COC(=O)c1ccc2c(c1)N(CC(=O)Nc1ccc(C)cc1Cl)C(=O)c1ccccc1S2	.	.	.	-13%	1%	13%
COc1ccc(Cl)cc1NC(=O)CN(C)C(=O)c1cc2c(F)cccc2s1	6.5µM*	10µM*	39	-20%	-2%[56.1 µM]	?
CCOc1ccc(NC(=O)CC2C(=O)OCCN2CC)cc1 (stereo unspecified)	?	8.2µM*	.	2%	-2%	16%
CCOC(=O)c1c(NC(=O)CSc2nnnn2-c2ccc(OC)cc2)sc(C)c1C	4.1µM*	6.5µM*	-59*	-20%	.	1%
O=c1c(S(=O)(=O)c2ccc(Cl)cc2)cn(Cc2ccccc2F)c2ccc(F)cc12	23µM*	?	-12	11%	1%	0%
CN(C)CCCN(C(=O)CCOc1ccccc1)c1nc2c(F)cccc2s1	4.6µM*	5.8µM*	-60*	11µM*	3%	?
CC(C)NC(=S)NN=C1CCC(c2ccccc2)CC1 (stereo unspecified)	16µM*	?	10	0%	7%	-19%
COc1cccc(CN2CCN(C(c3ccccc3)c3ccccc3)CC2)c1O	21µM*	?	-12	-21%	7%	?
Cc1ccc(NC(=O)c2ccc(S(=O)(=O)N3CCCCC3)cc2)cc1	-13%	-1%	-7	2%	4%	-20%
C=CCOc1ccc(/C=N/NC(=O)c2c(C)nc3ccc(Cl)cn23)cc1	?	24%	34	4%	.	11%
CC(=O)C1=C(c2ccc(C)cc2)N(C(C)=O)n2c(nnc2C2CCCCC2)S1	?	?	.	6%	-5%	42%
CSCCC(NC=O)C(=O)NC(CC(C)C)C(=O)NC(Cc1ccccc1)C(=O)O (stereo unspecified)	-3%	-4%	.	.	8%[56.1 µM]	.
O=C(CN1CCN(c2cccc(Cl)c2)CC1)NCc1ccccc1	?	-21%	-8	-14%	5%	-6%
Cc1ncc2c(c1CNC(=O)c1cncs1)CCN(C(=O)c1ccc(-c3ccccc3)cc1)C2	-25%	-2%[9.04 µM]	.	.	.	.
CCCOc1ccc(CNC(=S)N/N=C/c2ccc([N+](=O)[O-])cc2)cc1	21µM*	?	-7	-42%	6%	?
Cc1ccc(C(=S)NCS(=O)(=O)c2ccc(C)cc2)cc1	13µM*	13µM*	-3	-3%	12%	-31%
O=C(O)CCCC(=O)N1CCN(c2nc(-c3ccccc3Cl)c3cc(Br)ccc3n2)CC1	?	-26%	12	-9%	.	-5%
SMILES	DT40 TDP1 no CPT	TDP1 cell CPT	IL-1B inflam inh	HepG2 tox	TDP1 inh	TGFb SMAD3 inh
CCNC(=S)Nc1ccc2cn[nH]c2c1	-7%	20%	-8	-4%	-3%	10%
Cc1nnc(Sc2nc3c(c(=O)n(C)c(=O)n3C)n2Cc2ccc(Cl)cc2)s1	16µM*	?	20	-2%	-4%	-3%
CCc1ccccc1CC1CN(Cc2ccccc2)Cc2ccccc2N1c1ccc(OC)cc1 (stereo unspecified)	12µM*	?	-12	.	.	.
O=C(/C=C/c1ccc(OCCCF)cc1)N1CCN(Cc2ccccc2)CC1	?	1%	-53*	-8%	.	15%
CCCCOCCCNC(=O)C[C@@H]1C[C@@]2(C(=O)OCC)CCC=C2N(Cc2ccc3c(c2)OCO3)C1=O	16µM*	21µM*	-9	.	.	.
COc1cc(OC)cc(C(=O)Nc2ccc3nc(N4CCC(C)CC4)cc(C)c3c2)c1	4.6µM*	9.2µM*	.	-16%	-3%	2%
O=C(Nc1nnc(-c2ccc3c(c2)CCCC3)o1)c1ccccc1	5.8µM*	5.2µM*	110	-20%	13%	?
CN(C)Cc1cc(C(F)(F)F)ccc1C(O)(c1ccccc1)c1ccccc1	?	?	-75*	-54%	.	?
CN(C)Cc1c(C(=O)N/N=C/c2cccc(OCc3c(F)cccc3Cl)c2)nnn1-c1nonc1N	7.3µM*	9.2µM*	0	0%	4%	-12%
O=C(Cn1c(=O)oc2cc(S(=O)(=O)N3CCCCCC3)ccc21)Nc1ccc(F)cc1F	?	?	.	-23%	3%	.
CSc1ccccc1NC(=O)CN(C)CC(=O)Nc1ccccc1C(F)(F)F	-22%	-17%	29	5%	0%	15%

Compound activity as filed in PubChem BioAssay.
